# Assay results reported in the supplement of paper PMC12669032.
# A number with no mark means an inactive call.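 Rule for the calls: active = AUC reduced over 20% with Padj below 0.05 in at least 2 of 3 replicates; inactive = otherwise.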
# How the values were obtained:
# [1] = tested on: Roseburia intestinalis; assay: growth AUC relative to DMSO control (median of replicates) (fraction); higher = more growth (less inhibition), active = hit call of the paper; details: 20 µM; 24 h
# Method in brief: (§1)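 Gut bacterial monocultures in mGAM were treated with 20 µM compound (1% DMSO) and grown anaerobically at 37 °C in round-bottom 96-well plates from OD600 0.05. OD600 was read hourly for 24 h, with the minimum OD set to 0. Area under the growth curve was normalised to the plate median of solvent-only wells, or to row and column medians on the industrial chemical plate. Each value is the median of three biological replicates, each grown on a separate day.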
# [2] = tested on: Streptococcus salivarius; assay: as above; details: 20 µM; 24 h
# Method in brief: as §1
Compound,growth AUC [1],growth AUC [2]
O=C(O)COc1ccc(Cl)cc1CO,0.945,0.932
CC(C)OC(=O)c1cc(C(=O)OC(C)C)cc([N+](=O)[O-])c1,0.974,0.992
CC(CNC(=S)[S-])NC(=S)[S-].[Zn+2] (mixture of isomers),0.979,0.988
COC(=O)C(C)Oc1ccc(Cl)cc1C (stereo not given),1.04,0.988
O.O.O=[N+]([O-])c1ccc([O-])cc1.[Na+],0.999,1.05
